{"source": "PubChem BioAssay AID493131", "about": "(Broad Institute, 2011)", "note": "The campaign covered roughly 340,000 compounds. About 3,300 (0.97%) were called active. This is one part of a sample in which actives are shown more often than they occur. A number with no mark means an inactive call.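 Rule for the calls: active = mean activation above about 17%, with every replicate also reaching it (limit read from the data, passing the limit was not always enough); inconclusive = only one of the two conditions met; inactive = the rest.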", "data": [{"target": "Protein FosB (Mus musculus) (UniProt P13346)", "sequence (P13346 whole entry, looked up)": "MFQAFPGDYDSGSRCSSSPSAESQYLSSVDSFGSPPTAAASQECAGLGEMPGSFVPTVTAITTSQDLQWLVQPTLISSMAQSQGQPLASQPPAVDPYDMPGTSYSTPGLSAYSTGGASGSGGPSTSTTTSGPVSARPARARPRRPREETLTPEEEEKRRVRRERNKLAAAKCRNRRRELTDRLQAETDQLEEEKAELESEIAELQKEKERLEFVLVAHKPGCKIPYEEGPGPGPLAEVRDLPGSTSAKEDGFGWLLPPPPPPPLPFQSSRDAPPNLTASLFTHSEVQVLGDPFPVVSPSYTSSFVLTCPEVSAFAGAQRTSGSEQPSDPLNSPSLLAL", "test": "enhancers of mouse delta FosB DNA binding – biochemical, fluorescence polarization, TAMRA-CDK5 oligo, single point, primary screen (AID 493131);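 note: fluorescence polarization rise as delta FosB binds a TAMRA Cdk5 AP-1 oligo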", "conditions": "purified delta FosB, at 25 µM, hits give high values, percent of positive-control signal above neutral wells", "values": [{"smiles": "Cc1cccc(OCC(O)CN2CCN(CCN3C(=O)c4cccc5cccc(c45)C3=O)CC2)c1C", "note": "(configuration not stated)", "activation": "62.2% (active)"}, {"smiles": "CCCCn1c(N)c(N(CCC(C)C)C(=O)COC(=O)c2ccc(CC)cc2)c(=O)[nH]c1=O", "activation": "23.1% (active)"}, {"smiles": "O=C(CCN1CCc2ccccc2C(O)(c2ccccc2)C1)c1ccc2c(c1)OCCO2", "note": "(configuration not stated)", "activation": "1.68%"}, {"smiles": "CN(C)CCN(C(=O)C1CCCCC1)c1nc2cc3c(cc2s1)OCO3", "activation": "7.71%"}, {"smiles": "C/C(CC(=O)Nc1cccc(C(F)(F)F)c1)=N\\NC(=O)C(=O)NCC(C)C", "activation": "-12.7%"}, {"smiles": "CCN1CCN(c2nc(Nc3cccc(F)c3)nc(N)c2[N+](=O)[O-])CC1", "activation": "10.8%"}, {"smiles": "CC(C)C(NC(=O)c1cccc(S(=O)(=O)N2CCOCC2)c1)C(=O)NCCc1ccccn1", "note": "(configuration not stated)", "activation": "-1.29%"}, {"smiles": "C#Cc1ccc([C@@H]2C=C(C(=O)O)O[C@H](OCCCCO)C2)cc1", "activation": "-5.67%"}, {"smiles": "COc1ccc(Cl)cc1NC(=O)CNc1ccccc1F", "activation": "0.137%"}, {"smiles": "COc1ccc(OC)c(S(=O)(=O)Nc2c(C)nn(C)c2C)c1", "activation": "1.81%"}, {"smiles": "Cc1ccccc1NC(=O)CCOc1ccccc1", "activation": "-7.98%"}, {"smiles": "COC(=O)c1ccc2c(c1)S(=O)(=O)NC(=NCCCN1CCOCC1)S2", "activation": "0.881%"}, {"smiles": "COc1ccc(S(=O)(=O)NCCOc2ccccc2)cc1F", "activation": "7.41%"}, {"smiles": "Cc1noc(C)c1NC(=O)Nc1cccc2c1O[C@H](CN(C)C(=O)Nc1ccccc1)[C@@H](C)CN([C@H](C)CO)C2=O", "activation": "4.59%"}, {"smiles": "CCOc1ccc(S(=O)(=O)N2CCN(C(=O)c3oc4ccccc4c3C)CC2)cc1", "activation": "-13.9%"}, {"smiles": "O=C(/C=C/c1ccc(F)cc1)NC(=S)NNC(=O)c1cccnc1", "activation": "-8.6%"}, {"smiles": "O=C(COc1ccccc1Cl)Nc1ccccc1C(=O)NC1CC1", "activation": "-11.8%"}, {"smiles": "Cc1cc(NC(=O)CSc2nnc(-c3ccco3)n2N)no1", "activation": "2.33%"}, {"smiles": "COc1cccc(NC(=O)Cn2c3ccccc3c3nc4n(c(=O)c32)CCS4)c1", "activation": "10.7%"}, {"smiles": "C#CCOCCOCCOCCNc1nc(N2CCN(C(=O)C(Cc3ccc(O)cc3)n3cc(C(N)CC(C)C)nn3)CC2)nc(N2CCN(C(=O)C(Cc3ccc(O)cc3)n3cc(C(N)C(C)CC)nn3)CC2)n1", "note": "(configuration not stated)", "activation": "22.4% (active)"}, {"smiles": "Cc1ccc(OCc2cc(C(=O)N(C)CCn3ccnc3C)no2)cc1C", "activation": "-7.77%"}, {"smiles": "O=C(Nc1ccc(S(=O)(=O)N2CCc3ccccc3C2)cc1)c1ccccc1", "activation": "25.5% (active)"}, {"smiles": "COc1cccc(CNC(=O)c2n[nH]c3ccccc23)c1", "activation": "-2.62%"}, {"smiles": "O=C(NCCN=C1NS(=O)(=O)c2ccccc21)c1ccc(S(=O)(=O)N2CCOCC2)cc1", "activation": "-16.1%"}, {"smiles": "CSc1nc2c(c(=O)[nH]1)C(c1cccc(Cl)c1Cl)CC(=O)N2", "note": "(configuration not stated)", "activation": "-2.19%"}, {"smiles": "O=C(COc1coc(CN2CCN(c3ccccc3)CC2)cc1=O)N1CCc2ccccc21", "activation": "-7.12%"}, {"smiles": "O=C(N/C(=C\\c1ccc([N+](=O)[O-])cc1)C(=O)N1CCCCC1)c1ccco1", "activation": "-1.72%"}, {"smiles": "NC(=O)c1cc(S(=O)(=O)N2CCCC2)ccc1OCc1ccc(F)cc1", "activation": "-1.72%"}, {"smiles": "Cc1ccccc1Nc1c([N+](=O)[O-])ccc2nonc12", "activation": "-0.872%"}, {"smiles": "COc1cc(C(=O)NC2CCN(Cc3ccccc3)CC2)cc(Cl)c1OC(C)C", "activation": "-2.75%"}, {"smiles": "CC(=O)Nc1ccc(NC(=O)COc2ccccc2C(=O)Nc2cccc(Cl)c2Cl)cc1", "activation": "26% (active)"}, {"smiles": "Cn1ccc(=Nc2ccc(NC(=O)c3ccc(N=c4ccn(C)c5ccc([N+](=O)[O-])cc45)cc3)cc2)cc1", "activation": "62.2% (active)"}, {"smiles": "Cc1ccc(NNC(=O)c2cccs2)cc1Cl", "activation": "-4.02%"}, {"smiles": "Clc1ccc(-n2nnnc2-c2cnc(-c3ccccn3)nc2-c2cccs2)cc1", "activation": "-8.45%"}, {"smiles": "O=C(Cn1cnc2c(nnn2Cc2ccc(F)cc2)c1=O)NCc1ccc2c(c1)OCO2", "activation": "17.6% (active)"}, {"smiles": "COc1ccc(OC)c(CNC(=O)Cn2nc(C)c3c(C)n(-c4ccc(C)cc4)nc3c2=O)c1", "activation": "113% (active)"}, {"smiles": "COc1cccc(/C=C2\\Sc3ccc(C(=O)NCC4CCCO4)cc3N(C)C2=O)c1", "note": "(configuration not stated)", "activation": "0.556%"}, {"smiles": "Cc1sc2nc(COC(=O)C(NC(=O)c3ccc(Cl)cc3Cl)C(C)C)[nH]c(=O)c2c1C", "note": "(configuration not stated)", "activation": "-6.82%"}, {"smiles": "COC(=O)c1nc2n(n1)C(c1ccc([N+](=O)[O-])cc1)C(C(=O)Nc1ccc(Cl)cc1)=C(C)N2", "note": "(configuration not stated)", "activation": "34.5% (active)"}, {"smiles": "COc1ccc(C(=O)NN2C(=O)C3C(c4ccccc4)C=CC(c4ccccc4)C3C2=O)cc1", "note": "(configuration not stated)", "activation": "-10.4%"}, {"smiles": "Cn1cccc1/C=C1\\SC(=O)N(CC(=O)Nc2ccc(F)cc2)C1=O", "activation": "30.6% (active)"}, {"smiles": "Nc1nc(SCC(=O)Nc2cc(C(F)(F)F)ccc2Cl)[nH]c(=O)c1NC(=O)c1ccco1", "activation": "48.3% (active)"}, {"smiles": "COc1ccc(S(=O)(=O)N2CCC(C(=O)NCCC(=O)NCc3cccc(OC)c3)CC2)cc1", "activation": "-3.09%"}, {"smiles": "COC(=O)c1ccc(C(=O)Nc2cc(Cl)ccc2Cl)cc1NC(=O)c1ccccc1C", "activation": "-4.76%"}, {"smiles": "CN(CC(O)COc1ccc(S(=O)(=O)N2CCOCC2)cc1Cl)C1CCCCC1", "note": "(configuration not stated)", "activation": "-9.15%"}, {"smiles": "CCn1c(/C=C/Nc2ccccc2)[n+](CC)c2ccc(C(=O)OCC(F)(F)F)cc21", "activation": "-11.5%"}, {"smiles": "COc1ccccc1OCC(O)CN1CCOCC1", "note": "(configuration not stated)", "activation": "-1.24%"}]}]}
